Laboratory results from PubChem BioAssay (NCATS).
Values joined by “and” are separate entries in the source; they are usually repeats but may differ in a detail not shown here. Equal entries are not always repeated. Inconclusive results are not listed. Active and inactive are the calls of the source. Unless noted, the call rests on the fitted dose curve; in most records, active means well fitted curve in the direction sought with a large enough effect; inconclusive means small, poorly fitted or top-dose-only effect, or another doubt; inactive means no such curve, though single readings can be large; an effect the other way counts as inactive or inconclusive.

Tests used:
[1] = Cell Viability - Jurkat (AID 426;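 active means dose-dependent loss of cell ATP signal giving a full or clear fitted curve, ranked by lower potency value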; further: potency means the concentration at half of the fitted maximal effect); details: qHTS
Summary of the method: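 Cells of the human T-cell leukemia line Jurkat (E6-1) are seeded at 5000 per well, treated with compound across a concentration range for 40 hours at 37 °C, then lysed with CellTiter-Glo; luminescence reports ATP.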

[2] = Cell Viability - Hek293 (AID 427;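 active means compounds whose dose-response curve shows a full or clear partial loss of cell viability, called from curve shape rather than a numeric limit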;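 further: potency means the concentration at half of the fitted maximal effect; cells exposed to compound for 40 hours at 37 °C before reading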); details: qHTS
Summary of the method: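 HEK293 cells in complete medium were exposed to compound for 40 hr at 37 °C, then cellular ATP was read by CellTiter-Glo luminescence. Data were normalized to DMSO (basal) and 100 uM tamoxifen (100% inhibition), and AC50 came from Hill fits.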

[3] = Cell Viability - H-4-II-E (AID 543); details: H-4-II-E rat hepatoma viability; series mostly up to 92.2 µM; further: on the % scale 0 is the no-effect control and ±100 the full control effect; nearly all actives have a fitted effect of over 35% in size
Summary of the method: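 Cells seeded at 1500 per well and rested 5 hr; compounds added; 40 hr incubation at 37 °C; CellTiter-Glo added, 20 min at room temperature; luminescence read. Hill-equation fits gave AC50.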

[4] = Cell Viability - SH-SY5Y (AID 544); details: SH-SY5Y neuroblastoma cell viability; series mostly up to 92.2 µM; further: nearly all actives have a fitted effect of over 55% in size
Summary of the method: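 Cells were plated at 1500 per well and allowed 5 hr at 37 °C. Compounds were added across a concentration range and incubated 40 hr at 37 °C. CellTiter-Glo was added for 20 min at room temperature before luminescence reading.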

[5] = Cellular Toxicity (caspase-3) Jurkat (AID 655); details: Jurkat caspase-3 activation, luminescence, DMSO = 0%, tamoxifen = 100%; at 92.2 µM (top of the series);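 further: cells exposed to compound for 16 h at 37 °C before reading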
Summary of the method: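 Luminescent caspase-3/7 readout (aminoluciferin substrate cleavage) in human T-cell leukemia Jurkat cells after 16 hr compound exposure. Concentration-response normalized to DMSO and 100 uM tamoxifen; AC50 by standard Hill equation.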

[6] = Cellular Toxicity (caspase-3) N2a (AID 665); details: N2a cells, luminescence, normalized: DMSO 0%, 10 µM staurosporine 100%; series mostly up to 92.2 µM;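 further: compound exposure lasted 16 h at 37 °C before readout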
Summary of the method: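 Caspase-3/7 activation, measured as increased luminescence from aminoluciferin release, is quantified in mouse N2a cells exposed to compounds for 16 h. Values are normalized to DMSO and 10 uM staurosporine, with AC50 derived by Hill modelling.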

[7] = Cellular Toxicity (caspase-3) NIH 3T3 (AID 666); details: NIH 3T3 caspase-3 activation, apoptosis/toxicity, 0% DMSO, 100% is 100 µM tamoxifen; series mostly up to 92.2 µM;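 further: caspase signal read after 16 h compound exposure; 0% = DMSO basal and 100% = 100 µM tamoxifen stimulation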
Summary of the method: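 Cells were plated at 1000 per well and incubated 5 hr at 37°C, then compound was added for 16 hr. Caspase-Glo 3/7 reagent followed for 20 min at room temperature before luminescence was read.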

[8] = Cell Viability - LYMP2-001 (AID 921); details: LYMP2-001 lymphoblastoid cell viability; series mostly up to 92.2 µM;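 further: 0% = DMSO only and full inhibition = tetraoctylammonium bromide control wells; nearly all actives have a fitted effect of over 70% in size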
Summary of the method: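 CellTiter-Glo luminescence (intracellular ATP) after 24 hr compound exposure at 37 C, 2500 lymphoblastoid cells/well in complete medium. AC50 fitted with standard Hill equation; tetraoctylammonium bromide positive control.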

[9] = MultiTox-Fluor Cytotoxicity Assay - LYMP1-001 - Dead Cells (AID 946); details: LYMP1-001 lymphoblastoid cells, dead-cell protease fluorescence; series mostly up to 92.2 µM;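 further: 0% = DMSO and 100% = tetraoctylammonium bromide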
Summary of the method: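 LYMP1-001 lymphoblastoid cells (2500/well) treated 16 h at 37 C. Dead-cell protease cleavage of bis-AAF-R110 read at Ex/Em 485/520. Normalized to DMSO and 15 uM tetraoctylammonium bromide; AC50 from Hill fits.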

[10] = Cell Viability - LYMP1-003 - Assay at 40 hr (AID 964); details: LYMP1-003 lymphoblastoid viability; series mostly up to 92.2 µM; further: on the % scale 0 is the no-effect control and ±100 the full control effect; nearly all actives have a fitted effect of over 60% in size
Summary of the method: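 Luminescent ATP signal (CellTiter-Glo) served as the viability read-out after 40 hr compound treatment of human lymphoblastoid LYMP1-003 cells at 37 C. Decreases in ATP were fitted with the Hill equation to give AC50.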

[11] = Cell Viability - LYMP2-005 (AID 967); details: LYMP2-005 lymphoblastoid cell viability; series mostly up to 92.2 µM;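 further: plate controls were DMSO only for no effect and 92 µM tetraoctylammonium bromide control for full effect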
Summary of the method: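 Steps: seed 2500 LYMP2-005 cells/well, incubate 5 h at 37 C, add compound, incubate 24 h at 37 C, add CellTiter-Glo, wait 30 min at RT, read luminescence. Concentration-response data fitted to Hill equation for AC50.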

[12] = Cell Viability - LYMP2-011 (AID 969); details: LYMP2-011 lymphoblastoid cells viability; series mostly up to 92.2 µM;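 further: 0% = DMSO only and full inhibition = 92 µM tetraoctylammonium bromide; nearly all actives have a fitted effect of over 60% in size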
Summary of the method: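 In this qHTS cytotoxicity format, compounds are tested across concentrations on human lymphoblastoid cells in complete medium for 24 hours at 37 C. Viability is taken as cellular ATP measured by luciferase luminescence.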

[13] = Cell Viability - LYMP2-013 (AID 970); details: LYMP2-013 lymphoblastoid cells viability; series mostly up to 92.2 µM;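 further: 0% = DMSO only and full inhibition = tetraoctylammonium bromide control; nearly all actives have a fitted effect of over 55% in size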
Summary of the method: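 Cytotoxicity is scored as a concentration-dependent drop in intracellular ATP in human lymphoblastoid cells after 24 hr compound exposure at 37 C. ATP is quantified by luciferase luminescence, and AC50 values come from Hill-equation modeling.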

[14] = Cell Viability - LYMP2-017 (AID 972); details: LYMP2-017 lymphoblastoid cell viability; series mostly up to 92.2 µM; further: on the % scale 0 is the no-effect control and ±100 the full control effect; nearly all actives have a fitted effect of over 55% in size
Summary of the method: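 Cytotoxicity is scored as a concentration-dependent drop in cellular ATP in a human lymphoblastoid line after 24 hr treatment at 37 C. Values are AC50s from Hill-equation modelling.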

[15] = Cell Viability - LYMP2-007 (AID 979); details: LYMP2-007 lymphoblastoid cell viability; series mostly up to 92.2 µM;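 further: cells exposed to compound for 24 h before reading; 0% = DMSO only and the negative end = 92 µM tetraoctylammonium bromide; nearly all actives have a fitted effect of over 60% in size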
Summary of the method: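 Cells are seeded at 2500 per well and rested 5 hr. Compounds are then added over a concentration series for 24 hr at 37 C. CellTiter-Glo is added for 30 min at room temperature before luminescence reading.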

[16] = Cell Viability - LYMP2-010 (AID 981); details: LYMP2-010 lymphoblastoid cell viability, qHTS; series mostly up to 92.2 µM; further: on the % scale 0 is the no-effect control and ±100 the full control effect; nearly all actives have a fitted effect of over 55% in size
Summary of the method: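 Steps: seed 2500 LYMP2-010 cells per well; incubate 5 hr at 37 C; add compound; incubate 24 hr at 37 C; add CellTiter-Glo, wait 30 min at room temperature; read luminescence. Concentration-response fitted to Hill equation for AC50.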

[17] = Cell Viability - LYMP2-012 (AID 982); details: LYMP2-012 lymphoblastoid cell viability qHTS; series mostly up to 92.2 µM
[18] = Cell Viability - LYMP2-018 (AID 985); details: LYMP2-018 lymphoblastoid cells, viability (qHTS); series mostly up to 92.2 µM;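 further: plate controls were DMSO only for no effect and tetraoctylammonium bromide at 92 µM for full effect; nearly all actives have a fitted effect of over 50% in size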
Summary of the method: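 Seed 2500 lymphoblastoid cells per well, incubate 5 hr at 37 C, add compound and incubate 24 hr at 37 C, add CellTiter-Glo, wait 30 min at room temperature, then read luminescence.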

[19] = Cell Viability - LYMP2-022 (AID 987); details: LYMP2-022 lymphoblastoid cell viability; series mostly up to 92.2 µM
Summary of the method: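 Cells were seeded at 2500 per well, rested 5 hr at 37 C, and treated with titrated compounds for 24 hr at 37 C. Cellular ATP was then quantified by luciferase luminescence, and AC50 values were derived from Hill-modelled concentration-response curves.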

[20] = Cell Viability - LYMP2-024 (AID 988); details: LYMP2-024 lymphoblastoid cell viability; series mostly up to 92.2 µM;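 further: plate controls were DMSO only for no effect and 92 µM tetraoctylammonium bromide for full effect; nearly all actives have a fitted effect of over 60% in size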
Summary of the method: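 qHTS cytotoxicity, human lymphoblastoid line, complete medium; 24 h cpd treatment, 37 C; CellTiter-Glo ATP luminescence readout; tetraoctylammonium bromide positive control; AC50 via Hill fit.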

c1ccccc1
inactive: Potency [1] > 92 µM | Potency [2] > 92 µM | Potency [3] | Potency [4] | caspase-3 activation [5] 0.593% and 0.461% | outcome [6] | outcome [7] | Potency [8] | Potency [9] | Potency [10] | Potency [11] | Potency [12] | Potency [13] | Potency [14] | Potency [15] | Potency [16] | Potency [17] | Potency [18] | Potency [19] | Potency [20]

COC(=O)c1ccc(C=O)cc1
inactive: Potency [1] > 92 µM | Potency [2] > 92 µM | Potency [3] | Potency [4] | caspase-3 activation [5] 13.7% | outcome [6] | outcome [7] | Potency [8] | Potency [9] | Potency [10] | Potency [11] | Potency [12] | Potency [13] | Potency [14] | Potency [15] | Potency [16] | Potency [17] | Potency [18] | Potency [19] | Potency [20]

COCC(=O)O
inactive: Potency [1] > 92 µM | Potency [2] > 92 µM | Potency [3] | Potency [4] | caspase-3 activation [5] 0.941% | outcome [6] | outcome [7] | Potency [8] | Potency [9] | Potency [10] | Potency [11] | Potency [12] | Potency [13] | Potency [14] | Potency [15] | Potency [16] | Potency [17] | Potency [18] | Potency [19] | Potency [20]

C/C=C\c1ccc(OC)cc1
inactive: Potency [1] > 92 µM | Potency [2] > 92 µM | Potency [3] | Potency [4] | caspase-3 activation [5] -0.717% | outcome [6] | outcome [7] | Potency [8] | Potency [9] | Potency [10] | Potency [11] | Potency [12] | Potency [13] | Potency [14] | Potency [15] | Potency [16] | Potency [17] | Potency [18] | Potency [19] | Potency [20]

Cc1ccc([N+](=O)[O-])cc1N
inactive: Potency [1] > 92 µM | Potency [2] > 92 µM | Potency [3] | Potency [4] | caspase-3 activation [5] -0.45% | outcome [6] | outcome [7] | Potency [8] | Potency [9] | Potency [10] | Potency [11] | Potency [12] | Potency [13] | Potency [14] | Potency [15] | Potency [16] | Potency [17] | Potency [18] | Potency [19] | Potency [20]

COC(=O)c1ccc(C)cc1
inactive: Potency [1] > 92 µM | Potency [2] > 92 µM | Potency [3] | Potency [4] | caspase-3 activation [5] 0.483% | outcome [6] | outcome [7] | Potency [8] | Potency [9] | Potency [10] | Potency [11] | Potency [12] | Potency [13] | Potency [14] | Potency [15] | Potency [16] | Potency [17] | Potency [18] | Potency [19] | Potency [20]

COc1c2ccoc2cc2oc(=O)ccc12
inactive: Potency [1] > 92 µM | Potency [2] > 92 µM | Potency [3] | Potency [4] | caspase-3 activation [5] -0.404% | outcome [6] | outcome [7] | Potency [8] | Potency [9] | Potency [10] | Potency [11] | Potency [12] | Potency [13] | Potency [14] | Potency [15] | Potency [16] | Potency [17] | Potency [18] | Potency [19] | Potency [20]

CC1(C)CC(N=C=O)CC(C)(CN=C=O)C1 (stereo not given)
inactive: Potency [1] > 92 µM | Potency [2] > 92 µM | Potency [3] | Potency [4] | caspase-3 activation [5] 0.941% | outcome [6] | outcome [7] | Potency [8] | Potency [9] | Potency [10] | Potency [11] | Potency [12] | Potency [13] | Potency [14] | Potency [15] | Potency [16] | Potency [17] | Potency [18] | Potency [19] | Potency [20]
